This is an account of results in PubChem BioAssay (NCATS).

Where “and” joins values, the source holds several entries; their conditions need not be identical. Identical values can stand only once. Results filed as inconclusive are left out. Calls of active or inactive are those of the source. Unless noted, the call rests on the fitted dose curve; in most records, active means well fitted curve in the direction sought with a large enough effect; inconclusive means small, poorly fitted or top-dose-only effect, or another doubt; inactive means no such curve, though single readings can be large; an effect the other way counts as inactive or inconclusive.

Assay [1] concerns the target Catechol O-methyltransferase (Homo sapiens) (UniProt P21964). The assay is described as follows: Confirmatory Screen for Target Class Profiling of Small Molecule Inhibitors of Methyltransferases (AID 1745852; calls by dose curve; further: potency means the concentration at half of the fitted maximal effect; on activity change, negative = inhibition: on the % scale 0 is the no-effect control and ±100 the full control effect). As to conditions: MTase-Glo luminescence, SAH detection, recombinant enzyme; measured here: COMT max response; stronger effect = lower value.
The target of assay [2] is Guanidinoacetate N-methyltransferase (Homo sapiens) (UniProt Q14353). Described as above. As to conditions: MTase-Glo luminescence, SAH detection, recombinant enzyme; activity change, negative = inhibition: at 57.3 µM (top of the series) unless noted.
In assay [3] the target is Nicotinamide N-methyltransferase (Homo sapiens) (UniProt P40261). The description is as above. As to conditions: MTase-Glo luminescence, SAH detection, recombinant enzyme; measured here: NNMT max response; stronger effect = lower value.
Assay [4] concerns the target Phenylethanolamine N-methyltransferase (Homo sapiens) (UniProt P11086). Described as above. The note with it: MTase-Glo luminescence, SAH detection, recombinant enzyme; measured here: PNMT max response; stronger effect = lower value.
A short description of assay [5]: NCATS anti-infectives library activity on HEK293 viability as a counter-qHTS vs the C. elegans viability qHTS (AID 1745854).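 Further: HEK293 cells exposed to compounds for 24 hr before the viability read; on the % scale 0 is the no-effect control and ±100 the full control effect.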 As to conditions: HEK293 viability counter-screen; series mostly up to 41.8 µM. The gist of the method: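 Cytotoxicity in human HEK293 cells is measured by ATP-dependent CellTiter-Glo luminescence following a 24 hr incubation with titrated library compounds at 37C. Top final concentration is 41.7 uM.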

In assay [6] the target is Glutathione peroxidase 1 (Homo sapiens) (UniProt P07203). Briefly: Primary qHTS Assay for Inhibitors of Recombinant Selenoprotein Glutathione Peroxidase 1 (GPX1) (AID 1845191). Further: nearly all actives have a fitted effect of over 65% in size. The note with it: recombinant GPX1, GR-coupled NADPH fluorescence, 15 min; series mostly up to 48.8 µM. The gist of the method: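 10 nM GPX1 + cpd, 30 min RT; start w/ 1 mM GSH, 0.5 mM cumene hydroperoxide, 0.5 mM NADPH, 100 nM GR, 0.01% BSA; buffer 50 mM Tris-HCl pH 7.5, 2 mM EDTA, 150 mM NaCl; Fl 340/450, 0 & 15 min.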

Assay [7] in a line: Primary fluorescence-based thiol-reactive (MSTI) qHTS assay for identification of artifact compounds. (AID 1845221). Further: nearly all actives have a fitted effect of over 65% in size. Further: potency means the concentration at half of the fitted maximal effect. The note with it: MSTI thiol-reactivity probe, 1 h; series mostly up to 53.8 µM. The gist of the method:
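MSTI probe at 4 uM final in 2% DMSO/PBS pH 7.4; compounds, 1 h at room temperature in dark. Fluorescence Ex/Em 525/598 nm, normalised to Acetyl-MSTI and MSTI, fitted to 4-parameter Hill.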
Background: Quantitative high-throughput screening tests each substance at several concentrations.

Assay [8] deals with Nanoluciferase (engineered Oplophorus gracilirostris luciferase). Briefly: Primary Nanoluciferase (NLuc) qHTS assay for identification of artifact compounds. (AID 1845222).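 Further: 0% = DMSO and -100% = no enzyme.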 The note with it: NLuc-conditioned medium, Nano-Glo luminescence, 5 min; series mostly up to 54.1 µM. An outline of the steps:
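Compounds are pinned into diluted (1:55) conditioned medium of NLuc-expressing S16 cells and held 15 min at room temperature protected from light. Nano-Glo substrate follows, and luminescence is read 5 min later.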

Assay [9] in a line: Primary redox qHTS assay for identification of artifact compounds. (AID 1845223). Further: potency means the concentration at half of the fitted maximal effect. The note with it: Amplex Red/HRP redox cycling with DTT, fluorescence; series mostly up to 53.8 µM. An outline of the steps: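 Amplex Red (25 uM) and HRP (250 mU/mL) in HBSS, with compounds for 15 min, then 250 uM DTT for 30 min, room temperature, dark. Fluorescence 525/598 nm read; normalized to DMSO and 10 uM DA3003; Hill fit.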

A short description of assay [10]: Quantitative High-Throughput drug screen in 47 multiple myeloma cell lines against the NCATS MIPE library collection: FR4_PLB cell viability assay (AID 1918924; further: potency means the concentration at half of the fitted maximal effect; nearly all actives have a fitted effect of over 35% in size). The note with it: FR4_PLB myeloma cells viability, CellTiter-Glo ATP, 48 h; series mostly up to 45.8 µM. An outline of the steps: (§1)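 Primary qHTS used for cherry-picking: cells at 500/well, library compounds for 48 h (37C, 5% CO2), luminescent ATP assay.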
(Cellular ATP, detected with luciferase, serves as a proxy for viable cell number.)

Assay [11] can be described thus: Quantitative High-Throughput drug screen in 47 multiple myeloma cell lines against the NCATS MIPE library collection: Delta47_JCRB cell viability assay (AID 1918925; further: potency means the concentration at half of the fitted maximal effect; nearly all actives have a fitted effect of over 45% in size). The note with it: Delta47 myeloma viability, CellTiter-Glo ATP, 48 h; series mostly up to 45.8 µM. The gist of the method:
(§2)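 CellTiter-Glo luminescence (ATP) after 48 h compound exposure, 37C/5% CO2; 500 cells/well; MIPE 4.0 approved/investigational drugs pinned in; DMSO = 100%, media only = 0% viability.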

Assay [12] can be described thus: Quantitative High-Throughput drug screen in 47 multiple myeloma cell lines against the NCATS MIPE library collection: AMO1_DSMZ cell viability assay (AID 1918927; further: potency means the concentration at half of the fitted maximal effect; nearly all actives have a fitted effect of over 30% in size). As to conditions: AMO1 myeloma cells viability, CellTiter-Glo ATP luminescence, 48 h; series mostly up to 45.8 µM. An outline of the steps: as §2
Assay [13] in a line: Quantitative High-Throughput drug screen in 47 multiple myeloma cell lines against the NCATS MIPE library collection: ARP1_JJKsccF8 cell viability assay (AID 1918928; further: potency means the concentration at half of the fitted maximal effect; nearly all actives have a fitted effect of over 40% in size). The note with it: ARP1 myeloma cells viability, CellTiter-Glo ATP, 48 h; series mostly up to 45.8 µM. The gist of the method: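 Myeloma cells at 500 per well in 1536-well format treated with MIPE 4.0 library by pin transfer for 48 h at 37C, 5% CO2. Viability from ATP luminescence (CellTiter-Glo), normalized to DMSO (100%) and media-only (0%) wells.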

Assay [14] is described as follows: Quantitative High-Throughput drug screen in 47 multiple myeloma cell lines against the NCATS MIPE library collection: Karpas620_DSMZ cell viability assay (AID 1918959). Further: nearly all actives have a fitted effect of over 30% in size. Further: potency means the concentration at half of the fitted maximal effect. The note with it: Karpas620 myeloma viability, CellTiter-Glo ATP luminescence, 48 h; series mostly up to 45.8 µM. An outline of the steps: as §1
The target of assay [15] is Phospholipid hydroperoxide glutathione peroxidase GPX4 (Homo sapiens) (UniProt P36969). The assay is described as follows: Primary qHTS Assay for Inhibitors of Recombinant Selenoprotein Glutathione Peroxidase 4 (GPX4) (AID 1845192). Further: nearly all actives have a fitted effect of over 65% in size. Further: potency means the concentration at half of the fitted maximal effect. On activity change, negative = inhibition: on the % scale 0 is the no-effect control and ±100 the full control effect. As to conditions: recombinant GPX4, GR-coupled NADPH fluorescence, 15 min; series mostly up to 50 µM. An outline of the steps:
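NADPH consumption, followed by fluorescence at 340/450 nm between 0 and 15 min, reports GPX4 activity via coupled glutathione reductase (100 nM). Enzyme 200 nM was pre-exposed to compound 30 min; 0.5 mM cumene hydroperoxide and 1 mM GSH served as substrates.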

Assay [16] addresses Luciferin 4-monooxygenase (Photinus pyralis) (UniProt P08659). Briefly: Primary firefly luciferase (FLuc) qHTS assay for identification of artifact compounds. (AID 1845220). Further: nearly all actives have a fitted effect of over 60% in size.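 On activity change, negative = inhibition: plate controls were DMSO vehicle for no effect and no enzyme for full effect.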 The note with it: purified firefly luciferase, luminescence, 5 min; series mostly up to 54.1 µM. The gist of the method: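 Cell-free, 1536-well qHTS. Buffer pH 7.6 with 0.01% Tween-20 and 0.05% BSA; 10 uM D-luciferin, 10 uM ATP; 10 nM P. pyralis luciferase; luminescence after 5 min.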

Assay [17] in a line: Quantitative High-Throughput drug screen in 47 multiple myeloma cell lines against the NCATS MIPE library collection: EJM_DSMZ cell viability assay (AID 1918926; further: potency means the concentration at half of the fitted maximal effect; nearly all actives have a fitted effect of over 30% in size). The note with it: EJM myeloma cell viability, CellTiter-Glo ATP, 48 h; series mostly up to 45.8 µM. An outline of the steps: as §2
Assay [18] in a line: Quantitative High-Throughput drug screen in 47 multiple myeloma cell lines against the NCATS MIPE library collection: ARD_JJKsccE7 cell viability assay (AID 1918929; further: potency means the concentration at half of the fitted maximal effect). The note with it: ARD myeloma cell line viability, CellTiter-Glo, 48 h; series mostly up to 45.8 µM. An outline of the steps:
as §2

Chain of Phospholipid hydroperoxide glutathione peroxidase GPX4 (Homo sapiens) (P36969 whole entry, looked up): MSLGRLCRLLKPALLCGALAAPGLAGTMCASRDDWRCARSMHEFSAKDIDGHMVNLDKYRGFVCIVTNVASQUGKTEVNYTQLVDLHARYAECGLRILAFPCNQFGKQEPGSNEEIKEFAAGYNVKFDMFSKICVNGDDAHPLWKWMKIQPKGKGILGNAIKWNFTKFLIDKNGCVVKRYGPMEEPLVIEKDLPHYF
Chain of Nicotinamide N-methyltransferase (Homo sapiens) (P40261 whole entry, looked up): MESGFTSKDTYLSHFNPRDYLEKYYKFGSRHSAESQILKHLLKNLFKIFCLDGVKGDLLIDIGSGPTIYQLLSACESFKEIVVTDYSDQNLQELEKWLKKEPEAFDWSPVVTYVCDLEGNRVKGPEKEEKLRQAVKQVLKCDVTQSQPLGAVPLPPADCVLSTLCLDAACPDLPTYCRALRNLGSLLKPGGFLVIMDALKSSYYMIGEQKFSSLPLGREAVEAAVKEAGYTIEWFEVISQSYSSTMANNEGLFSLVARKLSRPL
Chain of Phenylethanolamine N-methyltransferase (Homo sapiens) (P11086 whole entry, looked up): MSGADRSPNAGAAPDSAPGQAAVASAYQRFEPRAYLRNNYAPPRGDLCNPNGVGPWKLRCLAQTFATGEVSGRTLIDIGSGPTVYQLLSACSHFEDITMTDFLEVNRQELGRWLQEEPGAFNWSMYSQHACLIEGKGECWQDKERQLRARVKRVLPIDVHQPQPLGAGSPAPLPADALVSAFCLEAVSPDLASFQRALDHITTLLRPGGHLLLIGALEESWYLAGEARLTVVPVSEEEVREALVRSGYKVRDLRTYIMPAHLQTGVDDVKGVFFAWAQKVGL
Chain of Catechol O-methyltransferase (Homo sapiens) (P21964 whole entry, looked up): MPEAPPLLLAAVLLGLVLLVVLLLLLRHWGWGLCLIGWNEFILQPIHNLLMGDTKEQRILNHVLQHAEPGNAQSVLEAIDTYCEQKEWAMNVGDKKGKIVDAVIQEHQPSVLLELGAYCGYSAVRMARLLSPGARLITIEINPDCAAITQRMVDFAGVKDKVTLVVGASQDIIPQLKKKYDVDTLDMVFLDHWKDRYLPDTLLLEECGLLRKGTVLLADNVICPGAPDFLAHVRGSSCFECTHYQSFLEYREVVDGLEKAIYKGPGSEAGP
Chain of Glutathione peroxidase 1 (Homo sapiens) (P07203 whole entry, looked up): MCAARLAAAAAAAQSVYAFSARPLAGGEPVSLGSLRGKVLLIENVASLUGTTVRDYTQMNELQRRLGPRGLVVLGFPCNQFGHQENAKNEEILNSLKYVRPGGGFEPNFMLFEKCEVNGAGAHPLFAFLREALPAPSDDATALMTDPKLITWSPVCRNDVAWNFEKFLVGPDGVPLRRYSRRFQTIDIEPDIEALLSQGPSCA

As to `Cc1coc2c1C(=O)C(=O)c1c-2ccc2c1CCCC2(C)C`, the activity in assay [1] is -26.5%; in [3] it was -48.9%; in assay [4], -37.9%. Moreover, the Potency is 24.1 µM (active) in assay [2]; 1.34 µM (active) in assay [7]; 9.47 µM (active) in assay [9]; 20.9 µM (active) in assay [10]; 8.33 µM (active) in assay [11]; 0.0209 µM (active) in [12]. Besides, in assay [13], the Potency was 16.6 µM (active). The Potency entry in [5], in assay [6], in assay [8] and in assay [14] was “inactive” in each case.
Consider `Cc1nc(Nc2n[nH]c3c2CN(C(=O)N[C@H](CN(C)C)c2ccccc2)C3(C)C)c2sccc2n1`, for which the activity is -6.29% in assay [1], -22.7% in [3] and -1.08% in assay [4]. The Potency is 0.0061 µM (active) in assay [2]; 0.833 µM (active) in assay [10]; 0.0332 µM (active) in [11]; 1.48 µM (active) in assay [17]; 0.0743 µM (active) in [12]; 0.469 µM (active) in assay [13]. Besides, the Potency in assay [14] was 2.64 µM (active). In addition, the Potency entry in [6], in assay [15], in assay [16], in assay [7], in assay [8] and in assay [9] was “inactive” each time.
For the molecule `CN1CCC(CNc2ccc3ncc(-c4cccc(OC(F)(F)F)c4)n3n2)CC1`, the activity in assay [1] is -52.2%; in [3] it was -51.9%; in assay [4] it was -68.8%. The Potency was 30.4 µM (active) in assay [2]; 22.7 µM (active) and 14.3 µM (active) in assay [15]; 18.7 µM (active) in assay [10]; 4.69 µM (active) in [11]; 26.4 µM (active) in [17]; 13.2 µM (active) in assay [12]. The results for the Potency in assay [13], in assay [18] and in assay [14] were 13.2 µM (active), 11.8 µM (active) and 10.5 µM (active), respectively. In addition, the Potency entry in assay [16], in assay [7], in assay [8] and in assay [9] was “inactive” each time.
Regarding `CC1(C)CC(=O)c2c(C(F)(F)F)nn(-c3ccc(C(N)=O)c(NC4CCC(OC(=O)CN)CC4)c3)c2C1` (stereo unspecified), the activity in assay [1] is -2.7%; in [3], -47.8%; in assay [4] it was -0.772%. For the same molecule, the activity change, negative = inhibition in assay [2] worked out at 0%. Moreover, the Potency entry in assay [6], in assay [15], in assay [16], in [7], in assay [8] and in [9] was “inactive” in each case. In addition, the Potency in [11] was 0.166 µM (active); in assay [12], 0.148 µM (active); in [13] it was 0.235 µM (active); in [18] it was 0.0935 µM (active).
On to `COCCOc1ccc2c(c1)ncn2-c1ccc2cccc(N3CCC(N)CC3)c2n1`, for which the activity was -17.6% in [1], -9.06% in [3] and -17.7% in assay [4]. Also, the Potency in [2] was 48.2 µM (active); in assay [10] it was 10.5 µM (active); in assay [11] it was 4.18 µM (active); in [17] it was 5.9 µM (active); in [12], 2.09 µM (active); in assay [13] it was 0.418 µM (active). Further, the Potency is 2.96 µM (active) in assay [18] and 10.5 µM (active) in assay [14]. Further, the Potency entry in [6], in assay [15], in assay [16], in [7] and in [8] was “inactive” each time.
